Results published in PubChem BioAssay (NCATS).
Values joined by “and” are separate entries in the source; they are usually repeats but may differ in a detail not shown here. Equal entries are not always repeated. Inconclusive results are not listed. Active and inactive are the calls of the source. The call rests on the fitted dose curve; in most records, active means well fitted curve in the direction sought with a large enough effect; inconclusive means small, poorly fitted or top-dose-only effect, or another doubt; inactive means no such curve, though single readings can be large; an effect the other way counts as inactive or inconclusive.

How the values were obtained:
TAB165 = assay: qHTS profiling for inhibitors of Plasmodium falciparum proliferation (AID 504749); further: nearly all actives have a fitted effect of over 60% in size; further: potency means the concentration at half of the fitted maximal effect; details: P. falciparum in erythrocytes, SYBR Green DNA, 72 h; series mostly up to 28.7 µM
Procedure, shortened: (§1)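 In a 72 h erythrocytic culture (37 C, humidified, 5% CO2) at 2.5% hematocrit and 0.3% starting parasitemia, compounds were tested; SYBR Green I in detergent lysis buffer stained parasite DNA overnight.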

W2 = assay: as above; details: P. falciparum in erythrocytes, SYBR Green DNA, 72 h; series mostly up to 28.7 µM
Procedure, shortened: as §1

CRL-7250 [1] = assay: Cytotoxic Profiling of Annotated Libraries Using Quantitative High-Throughput Screening (AID 1296008); details: Five cell lines viability, CellTiter-Glo ATP luminescence, 48-72 h; max response: hits give low values; further: nearly all actives have a fitted effect of over 60% in size; on max response: on the % scale 0 is the no-effect control and ±100 the full control effect
Procedure, shortened: (§2)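 Cytotoxicity was measured as CellTiter-Glo ATP luminescence, read after 10 min at room temperature. Compound treatment of the cells lasted 48 or 72 hr at 37 degrees Celsius in a qHTS format.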

HEK293 = assay: as above; details: Five cell lines viability, CellTiter-Glo ATP luminescence, 48-72 h; max response: hits give low values
Procedure, shortened: as §2

HaCat [2] = assay: as above; details: Five cell lines viability, CellTiter-Glo ATP luminescence, 48-72 h; max response: hits give low values
Procedure, shortened: as §2

KB-3-1 = assay: as above; details: Five cell lines viability, CellTiter-Glo ATP luminescence, 48-72 h; max response: hits give low values
Procedure, shortened: as §2

NIH3T3 [3] = assay: as above; details: Five cell lines viability, CellTiter-Glo ATP luminescence, 48-72 h; max response: hits give low values
Procedure, shortened: as §2

MCC-13 = assay: qHTS assay to identify novel small-molecules to repurpose for Merkel cell carcinoma treatment (AID 1296009); details: MCC and control cell lines, CellTiter-Glo viability, 72 h; series mostly up to 46 µM; further: nearly all actives have a fitted effect of over 60% in size
Procedure, shortened: (§3)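 Cell viability measured by CellTiter-Glo following 72 hr compound treatment at 37 degree celsius, with NPC and MIPE libraries tested in 8- and 11-point concentration series.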

MCC-26 = assay: as above; details: MCC and control cell lines, CellTiter-Glo viability, 72 h; series mostly up to 46 µM
Procedure, shortened: as §3

MKL-1 = assay: as above; details: MCC and control cell lines, CellTiter-Glo viability, 72 h; series mostly up to 46 µM
Procedure, shortened: as §3

MKL-2 = assay: as above; details: MCC and control cell lines, CellTiter-Glo viability, 72 h; series mostly up to 46 µM
Procedure, shortened: as §3

NIH3T3 [4] = assay: as above; details: MCC and control cell lines, CellTiter-Glo viability, 72 h; at 44.8 µM (top of the series) unless noted
Procedure, shortened: as §3

UISO = assay: as above; details: MCC and control cell lines, CellTiter-Glo viability, 72 h; series mostly up to 46 µM
Procedure, shortened: as §3

WaGa = assay: as above; details: MCC and control cell lines, CellTiter-Glo viability, 72 h; series mostly up to 46 µM
Procedure, shortened: as §3

C33A = assay: Primary qHTS to identify gynecologic anti-cancer compounds using libraries of approved drugs and bioactive compounds (AID 1345084); details: Gynecologic cancer cell panel viability, ATPlite luminescence, 48 h; series mostly up to 57.5 µM; further: on the % scale 0 is the no-effect control and ±100 the full control effect; nearly all actives have a fitted effect of over 55% in size
Procedure, shortened: (§4)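 Cell viability after 48 h drug treatment, ATPlite luminescence readout; five doses.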

CAOV3 = assay: as above; details: Gynecologic cancer cell panel viability, ATPlite luminescence, 48 h; series mostly up to 57.5 µM
Procedure, shortened: as §4

CASKI = assay: as above; details: Gynecologic cancer cell panel viability, ATPlite luminescence, 48 h; series mostly up to 57.5 µM
Procedure, shortened: as §4

CRL-7250 [5] = assay: qHTS assay to identify novel small-molecules to repurpose for Merkel cell carcinoma treatment (AID 1296009); details: MCC and control cell lines, CellTiter-Glo viability, 72 h; at 44.8 µM (top of the series) unless noted; further: nearly all actives have a fitted effect of over 60% in size
Procedure, shortened: as §3

HACAT [6] = assay: as above; details: MCC and control cell lines, CellTiter-Glo viability, 72 h; at 44.8 µM (top of the series) unless noted
Procedure, shortened: as §3

HEK293T = assay: as above; details: MCC and control cell lines, CellTiter-Glo viability, 72 h; at 44.8 µM (top of the series) unless noted
Procedure, shortened: as §3

c1ccc2c(c1)sc1ccccc12
inactive: Potency (TAB165) | Potency (W2) | max response (CRL-7250 [1]) 2.83% | max response (HEK293) 0.977% | max response (HaCat [2]) -3.8% | max response (KB-3-1) -1.3% | outcome (NIH3T3 [3]) | outcome (MCC-13) | Potency (MCC-26) | Potency (MKL-1) | Potency (MKL-2) | outcome (NIH3T3 [4]) | Potency (UISO) | Potency (WaGa) | Potency (C33A) | outcome (CAOV3) | outcome (CASKI)

CC(C)NC(C)C
inactive: Potency (TAB165) | Potency (W2) | max response (CRL-7250 [1]) 1.83% | max response (HEK293) 1.45% | max response (HaCat [2]) 1.53% | max response (KB-3-1) 13.4% | outcome (NIH3T3 [3]) | outcome (MCC-13) | Potency (MCC-26) | Potency (MKL-1) | Potency (MKL-2) | outcome (NIH3T3 [4]) | Potency (UISO) | Potency (WaGa) | Potency (C33A) | outcome (CAOV3) | outcome (CASKI)

O=C(O)c1ccc(=O)[nH]c1
inactive: outcome (CRL-7250 [1]) | max response (HEK293) -0.0722% | outcome (HaCat [2]) | outcome (NIH3T3 [3]) | outcome (CRL-7250 [5]) | outcome (HACAT [6]) | outcome (MCC-13) | Potency (MCC-26) | Potency (MKL-1) | Potency (MKL-2) | outcome (NIH3T3 [4]) | Potency (UISO) | Potency (WaGa) | Potency (C33A) | outcome (CAOV3) | outcome (CASKI)

Clc1ccc(C(c2ccc(Cl)cc2)C(Cl)(Cl)Cl)cc1
inactive: max response (CRL-7250 [1]) -9.96% | max response (HEK293) -19.8% | max response (HaCat [2]) 1.96% | max response (KB-3-1) -11.6% | max response (NIH3T3 [3]) -6.38% | outcome (MCC-13) | Potency (MKL-1) | Potency (MKL-2) | Potency (UISO) | Potency (WaGa) | Potency (C33A) | outcome (CAOV3) | outcome (CASKI)
active: Potency (W2) 6.01 µM

CNCC(=O)c1ccc(O)c(O)c1
inactive: max response (CRL-7250 [1]) 0.325% | max response (HEK293) 3.33% | outcome (HaCat [2]) | max response (KB-3-1) -7.67% | max response (NIH3T3 [3]) -2.19% | outcome (HACAT [6]) | outcome (MCC-13) | Potency (MKL-1) | Potency (MKL-2) | Potency (UISO) | Potency (WaGa) | Potency (C33A) | outcome (CASKI)

CN(C)CCc1c[nH]c2cccc(OP(=O)(O)O)c12
inactive: max response (CRL-7250 [1]) -37.9% | max response (HEK293) -1.43% | max response (HaCat [2]) 4.32% | max response (KB-3-1) -1.8% | max response (NIH3T3 [3]) -11.6% | outcome (MCC-13) | Potency (MKL-1) | Potency (MKL-2) | Potency (UISO) | Potency (WaGa) | Potency (C33A) | outcome (CAOV3) | outcome (CASKI)

C=CCC1([C@H](C)CCC)C(=O)NC(=O)NC1=O
inactive: max response (CRL-7250 [1]) 1.74% | max response (HEK293) 1.82% | max response (HaCat [2]) -2.25% | max response (KB-3-1) -1.57% | max response (NIH3T3 [3]) -4.37% | outcome (MCC-13) | Potency (MCC-26) | Potency (MKL-1) | Potency (MKL-2) | Potency (UISO) | Potency (WaGa) | Potency (C33A) | outcome (CAOV3) | outcome (CASKI)

CN1C(=O)NC(=O)C(C)(C2=CCCCC2)C1=O (configuration not stated)
inactive: Potency (TAB165) | Potency (W2) | max response (CRL-7250 [1]) -9.98% | outcome (HEK293) | max response (HaCat [2]) -13.8% | max response (KB-3-1) -0.631% and -0.133% | outcome (NIH3T3 [3]) | outcome (HEK293T) | outcome (MCC-13) | Potency (MKL-1) | Potency (MKL-2) | outcome (NIH3T3 [4]) | Potency (UISO) | Potency (WaGa) | Potency (C33A) | outcome (CAOV3) | outcome (CASKI)

CCC1(c2ccccc2)C(=O)N(COC)C(=O)N(COC)C1=O
inactive: Potency (TAB165) | Potency (W2) | max response (CRL-7250 [1]) -1.83% | max response (HEK293) 3.09% | max response (HaCat [2]) 3.73% | max response (KB-3-1) -3.81% | outcome (NIH3T3 [3]) | outcome (MCC-13) | Potency (MCC-26) | Potency (MKL-1) | Potency (MKL-2) | outcome (NIH3T3 [4]) | Potency (UISO) | Potency (WaGa) | Potency (C33A) | outcome (CAOV3) | outcome (CASKI)

CCC1(CC)C(=O)C=CNC1=O
inactive: Potency (TAB165) | Potency (W2) | max response (CRL-7250 [1]) -2.85% | max response (HEK293) 4.85% | max response (HaCat [2]) -9.12% | max response (KB-3-1) -0.338% | max response (NIH3T3 [3]) 1.41% | outcome (MCC-13) | Potency (MCC-26) | Potency (MKL-1) | Potency (MKL-2) | Potency (UISO) | Potency (WaGa) | Potency (C33A) | outcome (CAOV3) | outcome (CASKI)

COc1cc(CC(C)N)cc(OC)c1OC (configuration not stated)
inactive: max response (CRL-7250 [1]) -18.9% | max response (HEK293) -9.05% | max response (HaCat [2]) 2.22% | max response (KB-3-1) -7.25% | max response (NIH3T3 [3]) -5.38% | outcome (MCC-13) | Potency (MCC-26) | Potency (MKL-1) | Potency (MKL-2) | Potency (UISO) | Potency (WaGa) | outcome (CASKI)

COc1c2c(cc3c1OCO3)CCN(C)C2
inactive: Potency (TAB165) | max response (CRL-7250 [1]) -2.93% | max response (HEK293) -25.2% | max response (HaCat [2]) -2.59% | max response (KB-3-1) 5.77% | max response (NIH3T3 [3]) -8.45% | outcome (MCC-13) | Potency (MCC-26) | Potency (MKL-1) | Potency (MKL-2) | Potency (UISO) | Potency (WaGa) | Potency (C33A) | outcome (CASKI)

Nc1ccc([As](=O)(O)O)cc1
inactive: Potency (TAB165) | max response (CRL-7250 [1]) 1.05% | max response (HEK293) -6.15% | max response (HaCat [2]) -3.33% | max response (KB-3-1) -4.72% | outcome (NIH3T3 [3]) | outcome (MCC-13) | Potency (MCC-26) | Potency (MKL-1) | Potency (MKL-2) | outcome (NIH3T3 [4]) | Potency (UISO) | Potency (WaGa) | Potency (C33A) | outcome (CAOV3) | outcome (CASKI)

CNC(C)(C)Cc1ccccc1
inactive: Potency (TAB165) | Potency (W2) | max response (CRL-7250 [1]) -3% | max response (HEK293) -3.64% | outcome (HaCat [2]) | max response (KB-3-1) 16.1% | max response (NIH3T3 [3]) 2.82% | outcome (HACAT [6]) | outcome (MCC-13) | Potency (MKL-1) | Potency (MKL-2) | Potency (UISO) | Potency (WaGa) | Potency (C33A) | outcome (CAOV3) | outcome (CASKI)
